# According to paper PMC7862700, “An all-to-all approach to the identification of sequence-specific readers for epigenetic DNA modifications on cytosine”:
# Target: T1, ELK3 (Homo sapiens, UniProt P41970 1-407)
# T1 sequence: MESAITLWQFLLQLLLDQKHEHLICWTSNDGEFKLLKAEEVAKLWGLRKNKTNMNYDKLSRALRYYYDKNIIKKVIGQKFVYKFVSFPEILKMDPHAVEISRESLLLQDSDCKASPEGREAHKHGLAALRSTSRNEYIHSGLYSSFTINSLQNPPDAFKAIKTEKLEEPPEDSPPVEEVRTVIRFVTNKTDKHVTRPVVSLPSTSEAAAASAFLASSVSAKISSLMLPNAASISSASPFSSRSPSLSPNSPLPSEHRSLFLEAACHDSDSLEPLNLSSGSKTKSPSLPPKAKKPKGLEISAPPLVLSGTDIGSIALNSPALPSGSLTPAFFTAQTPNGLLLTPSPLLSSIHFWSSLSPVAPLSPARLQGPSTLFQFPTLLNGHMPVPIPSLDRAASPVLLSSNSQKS
# Assay: DAPPL (digital affinity profiling via proximity ligation, sequencing); 10 mM Tris-HCl pH 7.5, 50 mM NaCl, 1 mM DTT, 4% glycerol, room temperature, 30 min; GST-TFs on glutathione beads, 16-mer random dsDNA library, 0.1% formaldehyde crosslink after washing; high values mean tight binding
# Settings: protein: recombinant; tags: N-terminal GST; dsDNA, one strand shown
# Outline: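 GST fusions of human transcription factors were expressed in yeast and captured with glutathione beads. Once given DNA barcodes and pooled alongside a tag-only sample, they were incubated for 30 min at room temperature with 200 nmole of a random double-stranded 16-mer DNA library in Tris/NaCl/DTT/glycerol buffer, then washed, crosslinked (0.1% formaldehyde), proximity-ligated, PCR-amplified and sequenced on an Illumina NextSeq500. The binding signal of each hexamer is its read frequency for a factor divided by its frequency for the tag-only sample.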
row,Sequence,binding signal
1,AACTGG,"1.28 fold enrichment (6-mer frequency, TF over GST control)"
2,AATATG,"1.19 fold enrichment (6-mer frequency, TF over GST control)"
3,AATGGC,"1.26 fold enrichment (6-mer frequency, TF over GST control)"
4,CTTGAT,"1.34 fold enrichment (6-mer frequency, TF over GST control)"
5,TCTTGA,"1.29 fold enrichment (6-mer frequency, TF over GST control)"
6,AAGCAT,"1.04 fold enrichment (6-mer frequency, TF over GST control)"
7,CTACGC,"1.56 fold enrichment (6-mer frequency, TF over GST control)"
8,AAAACG,"1.14 fold enrichment (6-mer frequency, TF over GST control)"
9,ATTGTA,"1.27 fold enrichment (6-mer frequency, TF over GST control)"
10,TCCTCA,"1.55 fold enrichment (6-mer frequency, TF over GST control)"
11,TTTTAT,"1.34 fold enrichment (6-mer frequency, TF over GST control)"
12,CTTGGT,"1.66 fold enrichment (6-mer frequency, TF over GST control)"
13,TATATC,"1.42 fold enrichment (6-mer frequency, TF over GST control)"
14,ATAAAA,"1.12 fold enrichment (6-mer frequency, TF over GST control)"
15,TCCAAC,"1.21 fold enrichment (6-mer frequency, TF over GST control)"
16,CAAAAC,"1.21 fold enrichment (6-mer frequency, TF over GST control)"
17,CGATCT,"1.3 fold enrichment (6-mer frequency, TF over GST control)"
18,TTATTT,"1.33 fold enrichment (6-mer frequency, TF over GST control)"
19,ATGTTC,"1.14 fold enrichment (6-mer frequency, TF over GST control)"
20,TTCCCA,"1.17 fold enrichment (6-mer frequency, TF over GST control)"

row,Sequence,binding signal
1,TTAAAC,"1.31 fold enrichment (6-mer frequency, TF over GST control)"
2,TATTAA,"1.2 fold enrichment (6-mer frequency, TF over GST control)"
3,TGCTAT,"1.63 fold enrichment (6-mer frequency, TF over GST control)"
4,AAATGT,"1.37 fold enrichment (6-mer frequency, TF over GST control)"
5,CTTCTG,"1.4 fold enrichment (6-mer frequency, TF over GST control)"
6,ATGCGA,"1.14 fold enrichment (6-mer frequency, TF over GST control)"
7,GCGCTT,"1.31 fold enrichment (6-mer frequency, TF over GST control)"
8,TTTGTA,"1.51 fold enrichment (6-mer frequency, TF over GST control)"
9,CTACCA,"1.16 fold enrichment (6-mer frequency, TF over GST control)"
10,CCGTCT,"1.36 fold enrichment (6-mer frequency, TF over GST control)"
11,TAACAT,"1.28 fold enrichment (6-mer frequency, TF over GST control)"
12,ATGAGC,"1.19 fold enrichment (6-mer frequency, TF over GST control)"
13,CAACTT,"1.59 fold enrichment (6-mer frequency, TF over GST control)"
14,CTTTAT,"1.25 fold enrichment (6-mer frequency, TF over GST control)"
15,TATGGC,"1.16 fold enrichment (6-mer frequency, TF over GST control)"
16,ACAGCT,"1.18 fold enrichment (6-mer frequency, TF over GST control)"
17,TAGTTT,"1.23 fold enrichment (6-mer frequency, TF over GST control)"
18,TTATGG,"1.39 fold enrichment (6-mer frequency, TF over GST control)"
19,CTTCGT,"1.4 fold enrichment (6-mer frequency, TF over GST control)"
20,TTAACT,"1.19 fold enrichment (6-mer frequency, TF over GST control)"
